Compounds with a hit are over-represented: about 6.9% of the library has one in this group of screens.
IL1B secr inh – inflammasome signaling inhibition, IL-1 beta readout; actives 4.7% (n = 360,000); activity change, % at 57.5 µM; THP-1 LPS/ATP IL-1B secretion, AlphaLISA, 16 h; hits give low values; in the data active = activity change below about -50%; inconclusive = mostly about -30% to -49%; also: % is scaled to controls: 0 for no effect and ±100 for the full control effect
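Secreted IL-1B measured by AlphaLISA bead assay after 16 h compound exposure of THP-1 cells; compounds (final up to 57.5 uM) added 1 h before LPS (250 ng/mL) and ATP (1.25 mM) stimulation; lower signal means less secretion.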
Vif-APOBEC3F blk – inhibitors of Vif-A3F interaction; HeLa A3F-eYFP + Vif (tagged APOBEC3F with the HIV-1 protein that degrades it), YFP fluorescence increase; Potency, µM (highest dose often 46.1 µM), for inactives: at the top dose activity, negative = active; actives 0.2% (n = 390,000); AID 602313; also: potency is read from the fitted curve at half-maximal effect; % of control where 0% means no effect; nearly all actives have a fitted effect of over 65% in size
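HeLa cells stably expressing Vif plus C-terminally eYFP-tagged A3F were seeded, incubated overnight at 37 deg C, dosed with compound, incubated overnight again at 37 deg C. Yellow fluorescence (Ex 488/Em 500-530) reported blocked Vif-mediated A3F-eYFP degradation.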
SW480 rereplic – DNA re-replication induction in SW480 cells; SW480 DNA re-replication, Hoechst DNA content imaging, 48 h; Potency, µM (top dose mostly 46.1 µM), inactives show top-dose re-replication activation, hits mostly activators; actives 1.8% (n = 340,000); also: potency is read from the fitted curve at half-maximal effect; % of control where 0% means no effect; nearly all actives have a fitted effect of over 55% in size
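First, 250 cells per well were seeded. Next, compound or vehicle (23 nL) was pinned in, plates sat 48 hr at 37 C. Finally Hoechst was added for 40 min before fluorescence scanning.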
MCF10A rerep – induces DNA re-replication in MCF 10a normal breast cells; Potency, µM (titrated, usually from 46.1 µM), for inactives: at the top dose activity, positive = re-replication, actives largely listed as activators; AID 624296; MCF 10A DNA re-replication, Hoechst nuclear intensity, 48 h; actives 2.9% (n = 350,000); also: potency is read from the fitted curve at half-maximal effect; % of control where 0% means no effect; nearly all actives have a fitted effect of over 50% in size
Giardia killer – Giardia lamblia killing; Giardia lamblia trophozoite viability; activity change, % at 7.66 µM, hits read low; actives 0.15% (n = 340,000); AID 540267; in the data active = activity change below about -80%; inconclusive = between about -30% and that limit;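 also: parasites exposed to compound for two days anaerobically before the ATP read; % is scaled to controls: 0 for no effect and ±100 for the full control effect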
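Luminescent ATP signal served as the viability read-out, measured 15-30 min after adding ATP detection reagent to trophozoites that had been incubated with compounds for 48 hrs at 37 deg C anaerobically at 100 cells/well.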
Vif-A3G inh – blocks the Vif interaction with human APOBEC3G | Q9HC16 | Potency, µM (highest dose often 46.1 µM), for inactives: top-dose activity, negative = active, actives largely listed as inhibitors | actives 0.076% (n = 410,000) | HeLa A3G-eYFP + Vif (tagged APOBEC3G with the HIV-1 protein that degrades it), YFP fluorescence, overnight; also: potency is read from the fitted curve at half-maximal effect; % is scaled to controls: 0 for no effect and ±100 for the full control effect; nearly all actives have a fitted effect of over 60% in size
Target sequence (Q9HC16 whole entry, looked up): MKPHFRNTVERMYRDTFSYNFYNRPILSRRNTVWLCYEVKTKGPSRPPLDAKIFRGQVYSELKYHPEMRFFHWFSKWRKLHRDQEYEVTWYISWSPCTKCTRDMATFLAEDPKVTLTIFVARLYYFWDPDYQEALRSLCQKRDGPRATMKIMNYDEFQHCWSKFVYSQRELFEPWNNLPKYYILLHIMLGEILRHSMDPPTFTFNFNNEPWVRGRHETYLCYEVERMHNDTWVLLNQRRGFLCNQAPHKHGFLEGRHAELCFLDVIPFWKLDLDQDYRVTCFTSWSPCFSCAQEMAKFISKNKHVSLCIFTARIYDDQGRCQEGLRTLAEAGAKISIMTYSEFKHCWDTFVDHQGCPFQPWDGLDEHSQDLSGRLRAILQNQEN
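Read-out is eYFP fluorescence (Ex 488/Em 500-530) from Vif-expressing HeLa A3G-eYFP cells; more signal means A3G escaped Vif-mediated degradation. Cells plated overnight, compound pinned in, incubated overnight at 37 deg C.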
* marks the source's active call; other numbers are inactive results. Unless noted, calls follow the shape of the dose curve; as a rule, active = well fitted curve in the direction sought with a large enough effect; inconclusive = small, poorly fitted or top-dose-only effect, or another doubt; inactive = no such curve, though single readings can be large; an effect the other way counts as inactive or inconclusive.

Results for CC(=O)c1ccc(NC(=S)Nc2ccc(Br)c(Cl)c2)cc1 ?
IL1B secr inh: inconclusive; Vif-APOBEC3F blk: -16%; SW480 rereplic: -2%; MCF10A rerep: 3%; Giardia killer: -5; Vif-A3G inh: 0%

What do the screens show for `FC(F)(F)c1cccc(/C=N/NC(=S)NC2CCCCC2)c1`?
IL1B secr inh: -60*; Vif-APOBEC3F blk: 0%; SW480 rereplic: -6%; MCF10A rerep: inconclusive; Giardia killer: 12; Vif-A3G inh: -5%

What do the screens show for `O=C(Nc1ccc(S(=O)(=O)N2CCOCC2)cc1)C1CC1`?
IL1B secr inh: 6; Vif-APOBEC3F blk: 4%; SW480 rereplic: -21%; MCF10A rerep: 1%; Giardia killer: -10; Vif-A3G inh: 6%

What do the screens show for `O=C(COc1cccnc1[N+](=O)[O-])N1CCC(Cc2ccccc2)CC1`?
IL1B secr inh: -68*; Vif-APOBEC3F blk: 2%; SW480 rereplic: -2%; MCF10A rerep: 12%; Giardia killer: -23; Vif-A3G inh: 2%

What do the screens show for `CCOC(=O)c1sc(NC(=S)NC(=O)c2ccco2)nc1C`?
IL1B secr inh: 12; Vif-APOBEC3F blk: 22µM*; SW480 rereplic: 3%; MCF10A rerep: inconclusive; Giardia killer: -9; Vif-A3G inh: -1%

Results for Cc1cc(NC(=O)COCc2cc(-c3ccc(F)cc3)on2)ccc1Br ?
Vif-APOBEC3F blk: 8%; Vif-A3G inh: 6%

Results for CCN(CCCNC(=O)c1cc2c(=O)[nH]c3ccc(C)cc3c2s1)Cc1ccccc1 ?
Vif-APOBEC3F blk: 2%; Vif-A3G inh: -22%

How did CNC(=O)CC1C(=O)N(c2ccc(Cl)cc2)C(=S)N1NC(=O)c1cccc(F)c1 (centres undefined) do in these assays?
IL1B secr inh: -5; Vif-APOBEC3F blk: 3%; SW480 rereplic: -17%; MCF10A rerep: 3%; Giardia killer: -12; Vif-A3G inh: -4%

What do the screens show for `Cc1ccc(-n2cccc2/C=C2/C(=N)N3C(=NC2=O)SN=C3S(C)(=O)=O)cc1`?
IL1B secr inh: -15; Vif-APOBEC3F blk: -21%; SW480 rereplic: -3%; MCF10A rerep: 16µM*; Giardia killer: -14; Vif-A3G inh: -2%

What do the screens show for `COc1ccc(S(=O)(=O)N2CCC(n3c(C(F)(F)F)nc4cccnc43)CC2)cc1OC`?
Vif-APOBEC3F blk: -9%; Vif-A3G inh: 1%

What do the screens show for `CN(C)CCCN(C(=O)c1ccc(Cl)s1)c1nc2cc3c(cc2s1)OCO3`?
IL1B secr inh: -98*; Vif-APOBEC3F blk: -28%; SW480 rereplic: inconclusive; MCF10A rerep: inconclusive; Giardia killer: -2; Vif-A3G inh: -15%

What do the screens show for `NC(=O)c1cccc(Nc2nc(C(N)COCc3ccccc3)cs2)n1` (centres undefined)?
IL1B secr inh: -26; Vif-A3G inh: 0%

Results for O=S(=O)(Nc1nc2ccccc2nc1Cl)c1ccccc1C(F)(F)F ?
IL1B secr inh: 24; Vif-APOBEC3F blk: 6%; SW480 rereplic: 0%; MCF10A rerep: 17%; Giardia killer: inconclusive; Vif-A3G inh: -1%

Results for CN1CCN(c2ccccc2NC(=O)c2ccc(-c3ccccc3)cc2)CC1 ?
IL1B secr inh: -59*; Vif-APOBEC3F blk: -1%; SW480 rereplic: 18%; MCF10A rerep: 14%; Giardia killer: 0; Vif-A3G inh: -10%

What do the screens show for `COc1ccc(/C=C/C(=O)Nc2cc(C)nn2-c2nc3ccccc3[nH]2)cc1`?
IL1B secr inh: -6; Vif-APOBEC3F blk: 0%; SW480 rereplic: 18µM*; MCF10A rerep: inconclusive; Giardia killer: -22; Vif-A3G inh: -12%

How did Cc1ccc(N=C2SC(C(=O)Nc3ccc(OC(F)(F)F)cc3)C(N)=C2C(=O)Nc2c(C)cc(C)cc2C)cc1 (centres undefined) do in these assays?
IL1B secr inh: -104*; Vif-APOBEC3F blk: 0%; SW480 rereplic: 12%; MCF10A rerep: 3.7µM*; Giardia killer: -4; Vif-A3G inh: -5%
